# Assay: viability profiling in RPMI8226 myeloma cells – cell-based, resazurin fluorescence, basal, 24 h, PK04 Diversity Set, profiling panel (AID 1180);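 note: RPMI8826 multiple myeloma cell line at 5000 cells per well; test concentration not given here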
# Settings: higher = more signal
row,SMILES,z-score
1,O=C1c2ccccc2[C@](Cc2ccccc2I)(C(=O)NCc2ccccc2)[C@H](c2ccc(CO)cc2)N1C1CCCCC1,0.489
2,COc1ccc(C(O)C2C=CC3C(=O)N(C)C(=O)C3N2N2CCCCC2)cc1 (stereo not given),-0.267
3,C=C1C2CC3C(=C4C(CO[C@@H]4[C@H]4CCCN4S(=O)(=O)c4ccccc4[N+](=O)[O-])C4C(=O)N(C)C(=O)C34)CC2C(=O)N1C (stereo not given in full),-0.864
4,COCCOC(=O)N1C(=O)[C@@]2(c3cc(C#CC4=CCCCC4)ccc31)[C@H](c1ccc(O)cc1)N1[C@H](c3ccccc3)[C@H](c3ccccc3)OC(=O)[C@H]1[C@@H]2C(=O)Nc1nc2ccccc2s1,-0.0867
5,C[C@H]1C2=C3C(CC[C@H]4C(OCc5ccc(F)cc5C(F)(F)F)OC[C@](C)([C@@H]34)N(C(=O)OC(C)(C)C)C2)C(CO)C1CO (stereo not given in full),-1.62
6,COCCOC(=O)N1C(=O)[C@@]2(c3cc(C#CC4(O)CCCCCC4)ccc31)[C@H](C(=O)N1CCCCCCC1)[C@H]1C(=O)O[C@H](c3ccccc3)[C@H](c3ccccc3)N1[C@@H]2c1ccc(OCCO)cc1,0.918
7,COCCOC(=O)N1C(=O)[C@@]2(c3cc(C#CC4(O)CCCCCC4)ccc31)[C@H](C(N)=O)[C@H]1C(=O)O[C@H](c3ccccc3)[C@H](c3ccccc3)N1[C@@H]2c1ccccc1OCCO,-6.48
8,CC(=O)N1Cc2ccccc2C[C@]2(N=C(c3ccc(OCCCO)cc3)O[C@@H]2c2ccccc2)C1=O,-3.96
9,O=C1OCC=C[C@H]2OC34C=CCN(c5ccc(Cl)cc5)C(=O)[C@H]3N(CCCCCO)C(=O)[C@@H]4[C@@H]12 (stereo not given in full),0.0508
10,C=C(C(=O)CC[C@H](OC(=O)c1cccnc1)c1cccc(OCCO)c1)C(C)C,-1.36
11,CC(C)C(O)C1C=CC2C(=O)N(C)C(=O)C2N1N(c1ccccc1)c1ccccc1 (stereo not given),-0.583
12,O=C1O[C@@H](c2ccccc2)[C@@H](c2ccccc2)N2[C@@H](c3ccc(O)cc3)[C@]3(C(=O)Nc4ccccc43)[C@@H](C(=O)Nc3nc4ccccc4s3)[C@H]12,-4.69
13,COC(=O)[C@@]1(Cc2ccc(OC)cc2)[C@H]2c3cc(C(=O)N(C)C)n(Cc4ccccc4)c3C[C@H]2CN1C(=O)c1ccccc1,-1.66
14,CC1CC/C=C\[C@H]2OC34C=CCN(CCN5CCOCC5)C(=O)[C@H]3N(CCO)C(=O)[C@@H]4C2C(=O)O1 (stereo not given in full),0.119
15,COC(=O)[C@]1(CCS(=O)(=O)c2ccccc2)N=C(c2ccc(OCCCO)cc2)O[C@@H]1c1ccccc1CN=[N+]=[N-],-3.68
16,CC(C)(C)OC(=O)CC[C@]1(C(=O)O)N=C(c2ccc(OCCCO)cc2)O[C@H]1c1ccccc1,1.65
17,O=C1c2ccccc2[C@@]2(Cc3ccccc3N(C3CC3)C2=O)[C@H](c2ccc(CO)cc2)N1C1CCCCC1,-0.546
18,COCCOC(=O)N1C(=O)[C@@]2(c3ccccc31)[C@H](c1ccc(OCCO)cc1)N1[C@H](c3ccccc3)[C@H](c3ccccc3)OC(=O)[C@H]1[C@@H]2C(=O)Nc1nc2ccccc2s1,0.0486

row,SMILES,z-score
1,[N-]=[N+]=Nc1ccccc1C[C@@]1(C(=O)O)N=C(c2ccc(OCCCO)cc2)O[C@@H]1c1ccccc1,0.229
2,CCCNC(=O)[C@@]1(c2ccc([N+](=O)[O-])cc2)CC(=O)N(C2CCCCC2)[C@@H]1c1ccc(CO)cc1I,-1.18
3,COc1ccc([Si](C)(C)[C@H]2[C@H](CCn3cc([C@H](O)c4ccccc4)nn3)O[C@@]3(C(=O)N(Cc4ccc(N5CCOC5=O)cc4)c4ccccc43)[C@@H]2C)cc1,0.129
4,COCCCNC(=O)[C@@]1(Sc2ccc(C)cc2)CC(=O)N(Cc2cc(C(F)(F)F)cc(C(F)(F)F)c2)[C@@H]1c1ccc(CO)cc1,-0.368
5,C=CCC(OC(C)=O)[C@@H]1[C@@H](N(Cc2cc3ccccc3o2)C(=O)Cc2ccc(F)cc2)c2cc(OCCCO)ccc2N1C(=O)c1ccc2ccccc2n1 (stereo not given in full),0.708
6,CCCCC(=C=CC[C@@H](O)c1ccc(OCCO)cc1)C[C@@H](O)COCc1ccccc1,-0.342
7,O=C1O[C@@H](c2ccccc2)[C@@H](c2ccccc2)N2[C@@H](c3ccc(O)cc3)[C@]3(C(=O)Nc4ccc(C#CCCO)cc43)[C@@H](C(=O)NC[C@H](O)c3ccccc3)[C@H]12,1.33
8,[N-]=[N+]=Nc1ccccc1[C@@H]1OC(c2ccc(OCCCO)cc2)=N[C@]1(CCS(=O)(=O)c1ccccc1)C(=O)NCCN1CCOCC1,-0.659
9,COCCCNC(=O)[C@@H]1c2ccccc2C(=O)N(Cc2ccccc2C(F)(F)F)[C@H]1c1ccc(CO)cc1,1.48
10,NC(=O)N1C(=O)C2C(C1=O)C1C=C(CCCO)C2C(c2cccs2)N1Cc1cc2c(cc1Br)OCO2 (stereo not given),0.645
11,CCOC(=O)C[C@H]1[C@H](OC(=O)c2ccccc2-c2ccccc2)[C@@H](NC(=O)CC(C)C)c2cc(OCCCO)ccc2N1C(=O)c1ccc2ccccc2n1,-0.0139
12,CN1C(=O)C2C=CC(C(O)C3CCCCC3)N(N3CCCCC3)C2C1=O (stereo not given),-0.487
13,CO[C@H]1O[C@H](CO)[C@@H](OC(=O)Nc2ccc(C(F)(F)F)cc2)[C@H](OC(=O)Nc2ccc3c(c2)OCO3)[C@H]1OC(=O)Nc1ccc2c(c1)OCO2,-3.35
14,NCCCCCCNC(=O)[C@@H]1C[C@@H]2C(=O)N3CCC[C@H]3C(=O)N2[C@@H]1c1ccc(O)cc1,-0.134
15,COC(=O)C(CC#Cc1ccc2c(c1)[C@]1(C(=O)N2)[C@H](C(=O)O)[C@H]2C(=O)O[C@H](c3ccccc3)[C@H](c3ccccc3)N2[C@@H]1c1ccccc1OCCO)C(=O)OC,-4.42
16,CCOC(=O)[C@H]1C/C=C/C[C@H](C(=O)OCC)C(=O)O[C@H]2[C@@H](OC)O[C@H](CO)[C@@H](OC(=O)CCc3ccccc3)[C@@H]2OC1=O,0.116
17,C[C@]12C(=O)N(CCCCCCO)[C@@H]3C(=O)N(c4ccc(Cl)cc4)CC=CC31O[C@@H]1/C=C\CCCOC(=O)C12 (stereo not given in full),1.05
